High-throughput results (PubChem BioAssay)
Sampled rows, rich in hits. Any-hit rate of the full collection: about 1.2%.
GC-A act: GC-A (human) enzyme activation; P16066; HEK293 GC-A cells, cGMP TR-FRET, EC30 ANP; 0% at EC30 ANP, 100% saturating ANP; activation, % at 10 µM; 370,000 tested, 0.14% active; AID 1671463; in the data active means activation above about 40%
NPR2 activator: GC-B (human) receptor activation. HEK293-GC-B cells, CNP EC30, cGMP TR-FRET; 0% at EC30 CNP, 100% saturating CNP. activation, % at 10 µM. 370,000 tested, 0.11% active. AID 1920062;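 active means activation at 10 µM reaching about 35% in either raw or pattern-adjusted values, limit read from the data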
TLR4-MyD88 BLA: blocks binding of human TLR4 to MyD88; O00206+Q99836; HeLa CL3-4 TLR4/MyD88 BLA complementation, FRET ratio; inhibition, % at 8.4 µM; 200,000 tested, 0.18% active; in the data active means inhibition above about 25%
TLR9-MyD88 block: TLR9-MyD88 interaction inhibition; Q9NR96+Q99836; inhibition, % at 4.98 µM; 340,000 tested, 0.21% active; CHO BLA complementation TLR9-MyD88, CCF4 FRET ratio;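 active means inhibition above the mean over all tested compounds plus 3 SD, cut at about 21% in these data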
Neddyl block: blocks human cullin neddylation | P61081+Q13564 | TR-FRET cullin neddylation, biochemical | inhibition, % at 25 µM | 360,000 tested, 0.58% active | AID 651699; in the data active means inhibition above about 36%
NOD2-RIPK2 inh: blocks binding of human NOD2 to RIPK2; 360,000 tested, 0.38% active; AID 624267; O43353; inhibition, % at 4.98 µM; CHO BLA complementation NOD2-RIPK2, CCF4 ratio; in the data active means inhibition above about 21%
Target sequence (O43353 whole entry, looked up): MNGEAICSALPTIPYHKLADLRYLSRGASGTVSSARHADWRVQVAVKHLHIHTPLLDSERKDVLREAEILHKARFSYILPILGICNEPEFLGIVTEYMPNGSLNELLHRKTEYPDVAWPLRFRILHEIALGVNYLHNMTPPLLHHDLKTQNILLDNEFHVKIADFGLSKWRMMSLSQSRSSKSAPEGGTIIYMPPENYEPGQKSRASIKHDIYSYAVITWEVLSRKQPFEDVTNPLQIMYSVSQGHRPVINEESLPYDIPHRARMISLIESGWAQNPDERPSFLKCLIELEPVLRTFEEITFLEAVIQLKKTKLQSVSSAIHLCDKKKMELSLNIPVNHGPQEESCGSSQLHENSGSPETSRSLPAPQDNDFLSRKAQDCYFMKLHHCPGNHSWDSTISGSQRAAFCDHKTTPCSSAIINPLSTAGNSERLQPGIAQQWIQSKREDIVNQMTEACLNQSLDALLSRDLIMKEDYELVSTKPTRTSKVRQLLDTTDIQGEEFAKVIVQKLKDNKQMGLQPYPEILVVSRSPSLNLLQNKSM
TLR9-MyD88 conf: TLR9-MyD88 interaction inhibition, confirmation; shares compounds with TLR9-MyD88 block; CHO TLR9/MyD88 BLA complementation, CCF4 FRET ratio; inhibition, % at 4.98 µM; 680 tested, 51% active; AID 540250;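 active means mean inhibition across three repeats above about 21% taken from the earlier screen, limit read from the data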;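 further: blue over green emission ratio reports constitutive TLR9 MyD88 association via BLA complementation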
BLA counter-1: beta-lactamase reporter inhibition, counter-screen artifact | shares compounds with TLR9-MyD88 block | CHO-BLA cells, CCF4 FRET ratio, BLA reporter | inhibition, % at 4.98 µM | 680 tested, 7% active | AID 540251;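 active means mean inhibition above a 50% cutoff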;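 further: counterscreen of TLR9-MyD88 hits on CMV-driven BLA in CHO-K1 cells; higher means less blue over green ratio so more BLA blockade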
TLR9 CHO tox: CHO cell toxicity counter-screen for TLR9-MyD88 inhibitors. shares compounds with TLR9-MyD88 block. TLR9-MyD88 CHO cells cytotoxicity, luminescence. inhibition, % at 4.98 µM. 680 tested, 39% active. AID 588336; in the data active means inhibition above about 11%
NOD2 RIPK2 conf: NOD2-RIPK2 interaction inhibition confirmed | shares compounds with NOD2-RIPK2 inh | CHO cells, NOD2-RIPK2 BLA complementation, CCF4 FRET | inhibition, % at 4.98 µM | 1,200 tested, 70% active;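 active means mean inhibition across replicates above a set limit taken from the earlier primary screen, cut at about 21% in these data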
BLA counter-2: hits BLA reporter in NOD2-RIPK2 inhibitor counterscreen | inhibition, % at 4.98 µM | CHO BLA reporter, CCF4 FRET ratio | 1,200 tested, 57% active | shares compounds with NOD2-RIPK2 inh;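 active means mean inhibition above the low-control mean inhibition plus three low-control SD, cut at about 11% in these data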
Of the large screens only hits and unclear results are named; the others gave an inactive call (follow-up assays come after a bar, where shown).

Cc1onc(C(=O)Nc2ccc(OC(F)(F)F)cc2)c1[N+](=O)[O-]	none (no result: GC-A act, NPR2 activator, TLR4-MyD88 BLA)
Cc1ccc(NC(=O)c2cccc3c2-c2ccccc2C3=O)c(C)c1	none (no result: TLR4-MyD88 BLA, TLR9-MyD88 block, Neddyl block, NOD2-RIPK2 inh)
CCN(c1ccccc1)S(=O)(=O)c1ccc(NC(=O)c2nc(S(C)(=O)=O)ncc2Cl)cc1	TLR9-MyD88 block 61, NOD2-RIPK2 inh 97 (no result: GC-A act, NPR2 activator, TLR4-MyD88 BLA) | TLR9-MyD88 conf 59 | BLA counter-1 inactive | TLR9 CHO tox 100 | NOD2 RIPK2 conf 98 | BLA counter-2 49
O=C(Nc1ccc(OC(F)(F)F)cc1)c1[nH]ncc1[N+](=O)[O-]	TLR9-MyD88 block 25, NOD2-RIPK2 inh 25 | TLR9-MyD88 conf inactive | BLA counter-1 inactive | TLR9 CHO tox inactive | NOD2 RIPK2 conf inactive | BLA counter-2 inactive
CCc1ccc(Nc2n[n+](-c3ccccc3)c(-c3c(Cl)cccc3Cl)s2)cc1	TLR9-MyD88 block 80, NOD2-RIPK2 inh 68 (no result: TLR4-MyD88 BLA) | TLR9-MyD88 conf 43 | BLA counter-1 inactive | TLR9 CHO tox 29 | NOD2 RIPK2 conf 75 | BLA counter-2 63
COc1ccc(C(=O)c2sc3nc(C)cc(-c4cccs4)c3c2N)cc1OC	TLR9-MyD88 block 41, NOD2-RIPK2 inh 61 | TLR9-MyD88 conf 25 | BLA counter-1 inactive | TLR9 CHO tox inactive | NOD2 RIPK2 conf 50 | BLA counter-2 60
Cc1nc2c(C(=O)N3CCCC3)cnn2c(C)c1Cc1c(F)cccc1Cl	none (not shown: Neddyl block)
O=C(Cn1ncc(Cl)c(Cl)c1=O)c1ccc2c(c1)OCCO2	none (no result: TLR4-MyD88 BLA)
CCOC(=O)c1nc(S(C)(=O)=O)ncc1Cl	TLR9-MyD88 block 34, NOD2-RIPK2 inh 22 | TLR9-MyD88 conf 37 | BLA counter-1 inactive | TLR9 CHO tox 43 | NOD2 RIPK2 conf 56 | BLA counter-2 25
CCS(=O)(=O)c1ncc(Cl)c(C(=O)Nc2ccc(S(=O)(=O)N(C)c3ccccc3)cc2)n1	GC-A act 62, NPR2 activator 41, TLR9-MyD88 block 55, NOD2-RIPK2 inh 99 (no result: TLR4-MyD88 BLA) | TLR9-MyD88 conf 54 | BLA counter-1 50 | TLR9 CHO tox 100 | NOD2 RIPK2 conf 96 | BLA counter-2 54
Cc1ccccc1CN1CCCCC(NC(=O)c2ccc(-c3ccccc3)cc2)C1=O (configuration not stated)	none (no result: TLR4-MyD88 BLA, TLR9-MyD88 block, Neddyl block, NOD2-RIPK2 inh)
COc1ccc(C(=O)OCCN2CCN(C3CN(Cc4cn(Cc5cccc(C)c5)nn4)S(=O)(=O)C3)CC2)cc1OC (configuration not stated)	none (no result: TLR4-MyD88 BLA, TLR9-MyD88 block, Neddyl block, NOD2-RIPK2 inh)
CCCC(=O)OCCNc1cc(Sc2nccn2C)c2nonc2c1[N+](=O)[O-]	TLR9-MyD88 block 53, NOD2-RIPK2 inh 71 | TLR9-MyD88 conf 71 | BLA counter-1 inactive | TLR9 CHO tox 97 | NOD2 RIPK2 conf 92 | BLA counter-2 47
CN(C)c1ccc(/C=C2\Oc3ccc(C#Cc4cccc(N)c4)cc3C2=O)cc1	TLR9-MyD88 block 45, NOD2-RIPK2 inh 49 (not shown: GC-A act, NPR2 activator, TLR4-MyD88 BLA, Neddyl block) | TLR9-MyD88 conf 53 | BLA counter-1 60 | TLR9 CHO tox inactive | NOD2 RIPK2 conf 71 | BLA counter-2 78
O=[N+]([O-])c1ccc(C2=NN(c3ccccc3)C(c3ccco3)C2)cc1 (configuration not stated)	TLR9-MyD88 block 59, NOD2-RIPK2 inh 41 (no result: TLR4-MyD88 BLA) | TLR9-MyD88 conf 40 | BLA counter-1 inactive | TLR9 CHO tox inactive | NOD2 RIPK2 conf 73 | BLA counter-2 69
CCOC(=O)N1CCC(NC(=O)c2ccc3c(c2)N=C(CC)c2cc(C)ccc2S3)CC1	none (no result: TLR4-MyD88 BLA)
COc1ccc(NC(=O)c2sc3nc(-c4cccnc4)ccc3c2N)cc1OC	none (no result: TLR4-MyD88 BLA)
O=C(NC1CC1)c1cccc2c1C(=O)c1ccc(N3CCC(Cc4ccccc4)CC3)cc1S2(=O)=O	TLR9-MyD88 block 32, NOD2-RIPK2 inh 34 (no result: TLR4-MyD88 BLA) | TLR9-MyD88 conf inactive | BLA counter-1 inactive | TLR9 CHO tox inactive | NOD2 RIPK2 conf 45 | BLA counter-2 50
COC(=O)C[C@@H]1CC[C@@H]2[C@H](COc3ccc(NC(=O)Nc4c(C)noc4C)cc3C(=O)N2C)O1	none (no result: TLR4-MyD88 BLA, TLR9-MyD88 block, Neddyl block, NOD2-RIPK2 inh)
C=C1C(=O)[C@]23C[C@H]1CC[C@H]2[C@]1(C)[C@@H](OC(C)=O)CC[C@@](C)(C(=O)O)[C@H]1C[C@@H]3O	none (no result: TLR4-MyD88 BLA, TLR9-MyD88 block)
COc1cc(C)ccc1S(=O)(=O)NC(=O)C1(C)CCN1C(=O)Cc1ccccc1Cl (configuration not stated)	none (no result: TLR4-MyD88 BLA, TLR9-MyD88 block)
Nc1cccc2c1C(=O)N(Cc1cccc(Cl)c1)C2=O	TLR9-MyD88 block 21, NOD2-RIPK2 inh 35 (not shown: Neddyl block) | TLR9-MyD88 conf inactive | BLA counter-1 inactive | TLR9 CHO tox inactive | NOD2 RIPK2 conf 32 | BLA counter-2 45
COc1cccc(Cn2cnc(-c3ccccc3OC)c2C2CC2)c1	none (no result: TLR4-MyD88 BLA, TLR9-MyD88 block)
O=Nc1c(O)n(Cc2c(Cl)cccc2Cl)c2ccccc12	TLR9-MyD88 block 35, NOD2-RIPK2 inh 29 | TLR9-MyD88 conf inactive | BLA counter-1 inactive | TLR9 CHO tox inactive | NOD2 RIPK2 conf 36 | BLA counter-2 42
Cc1ccccc1NC(=O)c1nc(S(C)(=O)=O)ncc1Cl	TLR9-MyD88 block 38, NOD2-RIPK2 inh 30 (no result: TLR4-MyD88 BLA) | TLR9-MyD88 conf 37 | BLA counter-1 inactive | TLR9 CHO tox 87 | NOD2 RIPK2 conf 60 | BLA counter-2 29
CCOC(=O)[C@]12CCCC=C1N(Cc1ccc(Cl)cc1Cl)C(=O)[C@H](CC(=O)N1CCSCC1)C2	none (no result: TLR4-MyD88 BLA, TLR9-MyD88 block)
O=C1c2cccc3c(N4CCCCC4)ccc(c23)C(=O)N1CCO	none
Cn1c(=O)c([N+](=O)[O-])c(Cl)c2ccccc21	TLR9-MyD88 block 47, NOD2-RIPK2 inh 86 | TLR9-MyD88 conf 62 | BLA counter-1 inactive | TLR9 CHO tox 97 | NOD2 RIPK2 conf 93 | BLA counter-2 27
CCC(=O)Nc1ccc(C(=O)Cn2ncc(Cl)c(Cl)c2=O)cc1	TLR9-MyD88 block 21, NOD2-RIPK2 inh 22 (no result: TLR4-MyD88 BLA) | TLR9-MyD88 conf inactive | BLA counter-1 inactive | TLR9 CHO tox 37 | NOD2 RIPK2 conf 34 | BLA counter-2 inactive
Oc1ccc(-c2nccs2)cc1	none (no result: TLR4-MyD88 BLA)
COC(=O)C1CN(Cc2ccc(F)cc2)CCS(=O)(=O)N1Cc1cn(Cc2ccccc2)nn1 (configuration not stated)	none (no result: TLR4-MyD88 BLA, TLR9-MyD88 block, Neddyl block, NOD2-RIPK2 inh)
COc1cc2c(cc1OC)C(=Cc1ccc(N(C)C)cc1)C=C2	none (no result: TLR4-MyD88 BLA)
